HSF1 inhib = HSF1 inhibition; NIH3T3-HGL HSE-luciferase, MG132-induced, luminescence 8 h; hits give low values; activity change, negative = inhibition, % at 7.5 µM (by protocol); actives 0.77% (n = 300,000);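 active = more than half of replicate wells show activity change below -50%, luminescence cut by over half; inconclusive = some wells, but at most half, below -50%; inactive = no replicate well below -50%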;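 note: luciferase reports HSF-1 transcriptional activity via heat shock element; 0% = median of DMSO wells and -100% = zero luminescence signal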
esBAF inh = SWI/SNF esBAF complex inhibition. mouse ES cells, Bmi1-luciferase knock-in reporter, 24 h; 100% = twice the neutral-well signal. reporter increase, % at 12.5 µM. actives 2% (n = 350,000); in the data active = activation above about 40%; inconclusive = no clear call, values can overlap the other calls;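 note: 0% = median of the plate's neutral control wells and 100% = double that signal; a rise in the Bmi1 reporter signal indicates esBAF inhibition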
Wnt bcat act = activators of Wnt/beta-catenin signaling; AID 743398; Wnt/beta-catenin reporter cell assay, activator, plate reader; actives 1.2% (n = 300,000); activation, % at 9.35 µM; in the data active = activation above about 30%, passing the limit was not always enough; inconclusive = no clear call, values can overlap the other calls;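 note: 0% = neutral control wells and 100% = positive control wells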
MITF act = activators of MITF-driven TRPM1 promoter activity in SK-MEL-5 cells; AID 588334; SK-MEL-5 TRPM1-promoter luciferase, 24 h; % of positive control, neutral wells = 0; activation, % at 12.5 µM; actives 0.75% (n = 300,000);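 active = mean activation of at least 80% with every replicate also reaching 80%; inconclusive = mean reaches 80% but some replicate falls short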;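 note: 0% = neutral control wells and 100% = parthenolide positive control wells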
HSF1 activator = increases HSF-1 driven luciferase reporter signal; NIH3T3-HGL HSF-1 luciferase reporter, MG132, 8 h; 100% = twice DMSO control signal; activation, % at 9 µM; actives 1.7% (n = 300,000);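 active = mean replicate activation of at least 50% with a set share of replicates each reaching 50%; inconclusive = only one of those two conditions met; inactive = mean below 50% and too few replicates reaching it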;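 note: 0% = median of the neutral control wells and 100% = twice that signal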
* hit, by the source's call; ? = inconclusive; . = no result given. Compounds with a hit are over-represented: about 3.9% of the library has one in this group of screens.

SMILES	HSF1 inhib	esBAF inh	Wnt bcat act	MITF act	HSF1 activator
O=C(/C=C/c1cccs1)Nc1nccs1	11	.	9	68	47
COc1ccc(-c2oc3ccccc3c2C(=O)OCc2ccccc2)cc1	-7	27	15	21	6
O=C(NC(=S)Nc1ccc(N2CCOCC2)cc1)c1ccccc1	33	53*	5	14	31
COc1ccccc1-c1c(C(F)(F)F)oc2cc(OC(=O)c3ccc([N+](=O)[O-])cc3)ccc2c1=O	1	67*	1	-4	16
Cc1c(C(=O)N2c3ccccc3CC2C)oc2ccccc12 (stereo unspecified)	26	85*	51*	57	?
O=C(Cn1cc(SCc2cccc(Cl)c2)c2ccccc21)N1CCOCC1	0	62*	.	17	11
COc1ccc(CNS(=O)(=O)c2cc(CN3C(=O)c4cccnc4C3=O)ccc2OC)cc1	17	1	2	3	61*
CCOC(=O)c1cnn(-c2ccccc2)c1NC(=O)c1ccccc1C	-2	-8	39*	-4	2
COc1ccccc1CNC(=O)C[C@@H]1C[C@@H]2c3cc(NC(=O)c4cccnc4)ccc3O[C@@H]2[C@H](CO)O1	.	-1	.	.	.
O=C(O)CC1=C(Nc2ccccc2)C(=O)N(c2ccccc2)C1c1ccc(Br)cc1 (stereo unspecified)	38	.	36*	16	57*
Cc1cccc(-c2nnc3sc(-c4ccccc4)nn23)c1	9	42*	-14	?	11
CC(Sc1nnc2ccccn12)C(N)=O (stereo unspecified)	31	8	0	2	76*
N/C(=N\OC(=O)COc1ccc(Br)cc1)c1cccnc1	24	.	5	24	57*
Cc1ccc(NC(=O)CSc2nccn(-c3ccc4c(c3)OCCO4)c2=O)cc1	-2	.	4	6	-1
O=C(NCc1ccccc1)c1c[nH]c2ccc(S(=O)(=O)Nc3ccc4c(c3)OCCO4)cc2c1=O	-12	-7	-4	0	-13
CO[C@H]1CC[C@@H]2CCN(C)C(=O)[C@@H](C)[C@H](OC)CN(C)C(=O)c3cc(C#N)ccc3OC[C@H]1O2	.	-4	.	.	.
CCOc1ccc(-c2nc(-c3cccnc3)no2)cc1	-5	-3	47*	13	16
COc1ccc(Cl)c2c1[nH]c1nc(SCc3cccnc3)nnc12	0	.	-1	17	9
Cc1nc(S(=O)(=O)c2ccc(Cl)cc2)c(NCc2ccccc2)o1	21	-2	-6	1	64*
CCc1nc2oc3ccccc3c(=O)c2c(=O)n1CCOC	-1	-11	-7	.	0
O=C(CSc1nnc(Cc2ccccc2)n1Cc1ccccc1)NCc1ccco1	22	4	.	-2	40
CCOc1ccc(N2C(=O)/C(=C\c3ccc(O)c(OC)c3)S(=O)(=O)C2c2cccc([N+](=O)[O-])c2)cc1 (stereo unspecified)	50	-6	-2	6	112*
Cc1csc(SCc2nnc(-c3ccc(Cl)cc3)o2)n1	27	60*	.	50	59*
c1ccc(-c2ccc3ccccc3n2)cc1	15	37	47*	.	24
CC(NC(=O)c1ccc2nc(Cc3cccc(Cl)c3)oc2c1)c1ccncn1 (stereo unspecified)	.	.	-1	.	.
SMILES	HSF1 inhib	esBAF inh	Wnt bcat act	MITF act	HSF1 activator
C[C@@H]1CN([C@H](C)CO)C(=O)c2cc(-c3cccc(F)c3)cnc2O[C@H]1CN(C)Cc1cccc(F)c1	.	-8	.	.	.
CNC(=O)C[C@H]1CC[C@H]2[C@H](COc3ccc(NC(=O)c4cccc(OC)c4)cc3C(=O)N2C)O1	.	-1	.	.	.
Cc1cc(C(=O)Nc2cccc(C(=O)O)c2)oc1C	-53*	-60	-4	-85	-59
Cc1nn(C)c(C)c1NC(=O)Nc1ccc(Cl)c(Cl)c1	-3	-4	-3	-12	-4
Cc1ccc(NC(=O)COC(=O)/C=C/c2ccc(Br)o2)cc1S(=O)(=O)N(C)C	56	.	0	1	81*
C[C@@H]1CN([C@H](C)CO)C(=O)c2cc(NC(=O)c3ccncc3)ccc2O[C@@H]1CN(C)Cc1ccc(C(=O)O)cc1	.	2	.	.	.
CCn1c(=O)c(C(=O)Nc2ccccc2C)c(O)c2ccccc21	6	44*	.	-4	11
CCc1ccccc1NC(=O)c1ccc(NS(C)(=O)=O)cc1	-56*	.	0	5	-64
COc1ccc(-n2cc(C(=O)c3ccc4ccccc4c3O)cn2)cc1	17	3	1	-4	20
C[C@H](CO)N1C[C@H](C)[C@H](CN(C)C(=O)NC2CCCC2)Oc2cc(-c3cccnc3)ccc2S1(=O)=O	.	0	.	.	.
NNC(=O)c1ccc(COc2ccc3ccccc3c2)o1	17	.	?	8	49
CCN1CCN(CCCNC(=O)c2ccc(NC(=O)C3=CSCCO3)cc2)CC1	-9	8	1	7	-3
CCOc1ccc(N/C(C)=C\C(=O)c2ccc3c(c2)OCCO3)cc1	-1	.	36*	45	25
Cc1cc(C(F)(F)F)c(C#N)c(SCC(=O)Nc2nc3ccccc3s2)n1	-73*	-22	.	-23	-77
O=C(COC(=O)c1n[nH]c(=O)c2ccccc12)Nc1ccccc1F	.	2	0	-10	.
CCCc1nc2ccc(C)cn2c1Cc1ccc(C)cc1	.	26	23	.	.
O=C(NCc1ccccc1)c1cccc(COc2ccccc2Cl)c1	-38	45*	-1	41	-52
Nc1ccc2nc(Cc3ccccc3)[nH]c2c1	-19	?	-1	18	-19
CCCNC(=O)N1C[C@H]2[C@@H](c3ccccc31)[C@@H](CO)N2Cc1ccc(OC)cc1	.	8	.	.	.
CCOC(=O)c1cccc(-c2ccc(C=O)o2)c1	8	15	-2	25	19
Fc1ccc2cc(-c3ccccc3F)ncc2c1	.	63*	?	57	.
CC(C)(C)OC(=O)N1CCC(NC(=O)c2ncn(Cc3ccccc3)c2C(=O)NC2CCN(C(=O)OC(C)(C)C)CC2)CC1	.	35	-6	432*	.
O=C1CC(c2ccco2)CC2=C1C=Nc1ccccc1N2 (stereo unspecified)	1	0	45*	-4	11
CCOC(=O)c1ccc(NC(=O)Nc2ccccn2)cc1	14	59*	15	102*	10
CN1CCN(Cc2cccc(Oc3ccccc3)c2)CC1	-1	0	-2	5	-2
C[C@H](O)C#Cc1cnc2c(c1)C(=O)N([C@H](C)CO)C[C@H](C)[C@H](CN(C)C(=O)Cc1ccncc1)O2	.	-3	.	.	.
O=C(CSc1ccc(Br)cc1)Nc1ccccc1N1CCOCC1	-77*	5	-1	-4	-82
COc1ccc(NC(=S)Nc2ccc(F)cc2)c(OC)c1	-52*	.	.	7	-61
CC(C)CNC(=O)c1ccc2c(c1)C(=O)N(C1CCCCC1)C2=O	2	4	1	-11	-2

Screening results from PubChem.
